High-throughput results (PubChem BioAssay)
DAGLB inhibitor – blocks human DAGLB lipase activity | Q8NCG7 | HEK293T DAGLB membrane lysate, EnzChek fluorogenic substrate | inhibition, % at 5.17 µM | 340,000 compounds, 0.059% hits | AID 504411; in the data active = inhibition above about 34%
ABHD5 PLIN5 PPI – ABHD5-PLIN5 protein interaction inhibition; Split G. princeps luciferase complementation, luminescence, 4 h; inhibition, % at 4 µM; 360,000 compounds, 0.78% hits; AID 602281;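 active = inhibition above the mean inhibition across every tested compound plus 3 SD, cut at about 22% in these data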
sPLA2-III inh – Blocks human group III sPLA2 activity; AID 743126; Q9NZ20; 370,000 compounds, 0.56% hits; inhibition, % at 12.2 µM; QFRET BODIPY PC-A2 liposome hydrolysis, fluorescence;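 active = inhibition above mean plus 3 SD of compounds lying within the high and low control bounds, cut at about 19% in these data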
Target sequence (Q9NZ20 whole entry, looked up): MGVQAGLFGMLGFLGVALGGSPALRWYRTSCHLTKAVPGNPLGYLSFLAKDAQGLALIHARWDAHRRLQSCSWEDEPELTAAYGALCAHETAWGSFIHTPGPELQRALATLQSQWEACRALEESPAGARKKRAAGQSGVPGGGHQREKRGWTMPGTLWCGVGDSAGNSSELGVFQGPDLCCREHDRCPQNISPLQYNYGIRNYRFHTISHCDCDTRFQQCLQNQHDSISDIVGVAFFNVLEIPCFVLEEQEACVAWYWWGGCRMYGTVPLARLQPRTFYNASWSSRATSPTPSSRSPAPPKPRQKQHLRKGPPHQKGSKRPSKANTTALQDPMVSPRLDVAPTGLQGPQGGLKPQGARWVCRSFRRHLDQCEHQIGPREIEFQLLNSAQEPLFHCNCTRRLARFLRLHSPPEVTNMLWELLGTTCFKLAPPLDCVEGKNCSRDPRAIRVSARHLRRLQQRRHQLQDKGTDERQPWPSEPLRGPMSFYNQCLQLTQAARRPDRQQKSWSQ
Rtt109 Vps75 – inhibitors of Candida albicans Rtt109/Vps75 histone acetyltransferase; inhibition, % at 34.9 µM; 330,000 compounds, 0.16% hits; AID 540336; purified Rtt109/Vps75, ThioGlo CoA-SH fluorescence, 4 h;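 active = inhibition of at least 50% in every replicate; inconclusive = best replicate reaches 50% inhibition but some replicates fall short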
H9c2 protect – protects H9c2 cardiomyocytes from peroxide injury; protection from H2O2 cell death, % at 20 µM; H2O2 injury protection, ATPLite, 2 h; AID 588492; 360,000 compounds, 0.63% hits;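 active = compounds giving at least 50% protection of heart cells from peroxide-induced death in the single-dose screen, raw or plate-pattern-corrected value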
Myeloid diff MLP – myeloid differentiation induction | ER-HoxA9 myeloid progenitors, lysozyme-GFP differentiation, flow cytometry | 360,000 compounds, 1% hits | calls only at 10 µM | AID 624256;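 active = normalized GFP-positive differentiation at or above the plate's own cutoff, the solvent-only control mean plus 3 SD; inconclusive = no clear call, values can overlap the other calls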;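 note: cells exposed to compound for four days before flow analysis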
A number is an active result; . = inactive; ? = inconclusive; / = no result given; + = active, no number; ! = not confirmed by another sample. Compounds with a hit are over-represented: about 2.9% of the library has one in this group of screens.

SMILES	DAGLB inhibitor	ABHD5 PLIN5 PPI	sPLA2-III inh	Rtt109 Vps75	H9c2 protect	Myeloid diff MLP
CC(=O)Nc1ccc(C2=NNC(=Nc3cccc(S(=O)(=O)N(C)C)c3)SC2)cc1	.	58.2	/	.	.	.
Cc1ccc2cccc(N=Cc3c(C)[nH]n(-c4ccccc4)c3=O)c2n1	.	.	.	.	63	?
CC(=O)Oc1ccc2c(c1)CCC1C2CCC2(C)C(OC(C)=O)CCC12 (centres undefined)	.	.	.	.	.	.
CCN(CC)C(=O)CCc1nc2sc3c(c2c(=O)[nH]1)CCCC3	.	.	.	.	.	.
Cc1cc(CN2C(=O)c3ccccc3C2=O)no1	.	.	.	57	.	.
O=C(COc1ccc(Cl)cc1Cl)NCC1(N2CCOCC2)CCCCC1	.	.	.	.	.	.
O=C(COC(=O)CCc1nc2ccccc2c(=O)[nH]1)NC(c1ccccc1)c1ccccc1	.	.	.	.	59	.
CC(C)(C)OC(=O)C[C@@H]1C/C=C\C[C@H](CC(=O)N[C@H](CO)Cc2ccccc2)C(=O)N[C@H](Cc2ccccc2)COC1=O	.	.	.	.	.	.
CN(Cc1ccccc1)C(=O)c1ccc(NC(=O)Cc2ccc([N+](=O)[O-])cc2)cc1	.	.	.	.	.	.
CNS(=O)(=O)c1ccc2nc(NC(=O)/C=C/c3ccco3)sc2c1	.	.	.	.	64	.
CCc1ccc(NC2CC(=O)N(CCc3ccc(OC)c(OC)c3)C2=O)cc1 (centres undefined)	.	.	.	.	.	.
C#CCOCCOCCOCCNc1nc(N2CCN(C(=O)CCCCCCCCCCNC(=O)[C@H]([C@@H](C)CC)n3cc(CCCCN=C(N)N)nn3)CC2)nc(N2CCN(C(=O)CCCCCCCCCCNC(=O)[C@H](CO)n3cc(CCCCCN)nn3)CC2)n1	.	47.5	/	87.1	.	.
COc1ccc(N=Cc2cc(Cc3ccccc3Cl)cc([N+](=O)[O-])c2O)cc1OC	.	.	/	/	76	.
O=C(COC(=O)c1c2c(nc3ccccc13)/C(=C/c1cccc([N+](=O)[O-])c1)CCC2)NC1CCS(=O)(=O)C1 (centres undefined)	.	.	.	.	59	.
N=C1S/C(=C\c2cccc3ccccc23)C(=O)N1c1ccc(F)cc1	.	.	.	.	.	+
COc1ccc(/C=C2/C(=O)N=C(N)N2C)cc1OC	.	.	.	.	.	+
COC(=O)c1c(NC(C)=O)sc(C(=O)Nc2ccccc2C)c1C	.	.	.	/	.	.
O=C1NC[C@H](CCCCN2C[C@H](Cc3ccc(O)cc3)N(CC3CCCCC3)C(=O)C2=O)N(CC2CCCCC2)C1=O	/	.	.	/	/	.
O=C(C[C@H]1C/C=C\CC[C@H](Cc2ccc(F)cc2)C(=O)O[C@@H](c2ccccc2)CNC1=O)N[C@H](CO)Cc1ccccc1	.	.	.	.	51	.
CCN(c1ccccc1)S(=O)(=O)c1cccc(C(=O)NCC(c2ccco2)N2CCCC2)c1 (centres undefined)	.	.	.	.	.	.
O=[N+]([O-])c1ccc(Cl)c(/C=N/NC(=S)Nc2ccccc2)c1	.	.	.	.	.	.
COc1ccc(OCc2cccc(C(=O)Nc3cc(C)on3)c2)cc1	.	.	.	.	.	.
COc1ccc(CCC(=O)OCc2csc(CC(=O)Nc3ccccc3C)n2)cc1	.	.	.	.	.	+
O=c1cc(CSc2ccc([N+](=O)[O-])cc2)nc2sccn12	.	.	.	.	72.3	.
O=C(Nc1ccc2c(c1)OCO2)c1ccc(NC2CC2)c([N+](=O)[O-])c1	.	.	.	.	.	.
SMILES	DAGLB inhibitor	ABHD5 PLIN5 PPI	sPLA2-III inh	Rtt109 Vps75	H9c2 protect	Myeloid diff MLP
O=C1C=C(N2CCOCC2)CO1	.	.	.	.	.	.
COc1ccc(NC(=O)CSc2nnc(C3CCCCC3)o2)c(OC)c1	.	.	.	.	.	+
COc1ccc2cc(-c3ccn[nH]3)ccc2c1	.	.	.	.	.	+
Cc1nnc(NC(=O)C23CC4CC(CC(C4)C2)C3)s1	.	.	.	.	.	.
CCCCCCc1nc(C(N)=O)c2[nH]c(=O)n(-c3ccc(OC)cc3OC)c2n1	.	.	.	.	.	.
O=C(O)c1cccc(N/N=C/c2cc(Br)cc(Br)c2O)c1	.	.	.	.	.	.
C#CCOCCOCCOCCNc1nc(N2CCN(C(=O)CCCCCCCCCCNC(=O)Cn3cc(CCCCCN)nn3)CC2)nc(N2CCN(C(=O)CCCCCCCCCCNC(=O)[C@H]([C@@H](C)CC)n3cc(CCCCN=C(N)N)nn3)CC2)n1	.	58.2	/	?	.	.
COc1cccc(NC(=O)NC2(C(F)(F)F)Oc3ccccc3O2)c1	.	.	.	.	75.0	.
COc1ccccc1N1C(N)=NC(N)=NC1(C)C	.	.	.	.	.	+!
Cc1cc2c(NCCc3ccccc3)ncnc2s1	.	.	.	.	.	+
O=C(Cn1nnc(-c2cc(C(F)(F)F)cc(C(F)(F)F)c2)n1)NNC(=S)Nc1ccc(Cl)cc1	.	.	.	.	.	.
Oc1ccc(C[C@@H]2CNCCN2CCc2cc(C(F)(F)F)cc(C(F)(F)F)c2)cc1	.	.	.	.	.	+
Cc1ccc(S(=O)(=O)Nc2cc(=O)[nH]c(SCc3ccccc3Cl)n2)cc1	.	.	.	.	.	.
Cc1cccc(NC(=O)C2CCCN(S(=O)(=O)c3cccc4nonc34)C2)c1 (centres undefined)	.	.	.	.	.	.
Cc1ccc(C(C)C)c(OCc2n[nH]c(=S)o2)c1	.	.	.	.	.	.
CC(=O)N1CCc2c(sc(NC(=O)C3CC3)c2-c2nc3ccccc3s2)C1	.	.	.	.	.	+
COc1cccc(Nc2nc(-c3sc(N)nc3C)cs2)c1	.	.	.	.	63.2	.
